Source: PubChem BioAssay
Calls of active or inactive are those of the source.

How the values were obtained:
[1] = system: Plasmodium falciparum Sir2 (PF13_0152, Sir2A); assay: Plasmodium falciparum Sir2A binding compounds – biochemical, small-molecule microarray, 635 nm fluorescence, primary screen (AID 1098); conditions: fluorescence 635 nm, higher = more signal;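 also: score merges spot fluorescence intensity with its signal-to-noise ratio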
[2] = probe aDKK1 binding to arrayed compounds – biochemical, biotinylated probe, 635/667 nm fluorescence, primary screen (AID 1099); conditions: small-molecule microarray, higher = more signal;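 also: score merges 667nm spot fluorescence with signal to noise across triplicate slides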
[3] = probe aCHRDL2 binding to arrayed compounds – biochemical, biotinylated probe, 635/667 nm fluorescence, primary screen (AID 1100); conditions: small-molecule microarray, higher = more signal
[4] = change in splice reporter luminescence, either direction, cell-based, HEK293, spliceosome inhibition project, primary screen (AID 1101); conditions: HEK293 splicing luciferase reporter, 24 h, higher = more signal, called active from +8 up or from −8 down;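 also: HEK293 cells carrying a splicing-competent luciferase reporter gene; test concentration not given here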
[5] = target: Fibroblast growth factor 10 (Homo sapiens) (UniProt O15520); assay: compounds binding fibroblast growth factor 10 – biochemical, small-molecule microarray, 635 nm fluorescence, primary screen (AID 1102); conditions: FGF10 binding, fluorescence 635 nm, higher = more signal
[6] = system: glycogen synthase kinase-3 (GSK3A per assay name; protocol says GSK3B); assay: compounds binding glycogen synthase kinase-3 – biochemical, small-molecule microarray, 635 nm fluorescence, GSK3A, primary screen (AID 1103); conditions: fluorescence 635 nm, higher = more signal; also: the record names both GSK3A and GSK3B
[7] = target: Epidermal growth factor receptor (Homo sapiens) (UniProt P00533); assay: compounds binding epidermal growth factor receptor – biochemical, small-molecule microarray, 635 nm fluorescence, primary screen (AID 1104); conditions: EGFR binding, higher = more signal;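 also: score merges 667 nm emission intensity with spot signal to noise over triplicate slides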
[8] = target: Follistatin-related protein 3 (Homo sapiens) (UniProt O95633); assay: compounds binding follistatin-related protein 3 – biochemical, small-molecule microarray, 635 nm fluorescence, primary screen (AID 1105); conditions: FSTL3 binding, higher = more signal;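 also: score merges emission near 667 nm and signal to noise per printed spot across three slides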
[9] = target: Dickkopf-related protein 1 (Homo sapiens) (UniProt O94907); assay: small molecules binding DKK1 protein – biochemical, small-molecule microarray, 635 nm fluorescence scan, primary screen (AID 1106); conditions: higher = more signal;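 also: score merges emission near 667 nm with signal to noise over three replicate slides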
[10] = system: Inhibin beta A chain (activin A); assay: small molecules binding activin A – biochemical, small-molecule microarray, 635 nm fluorescence scan, primary screen (AID 1107); conditions: INHBA, higher = more signal;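 also: mouse activin A protein probed at 4.33 µg/mL on printed slides; score merges bound-protein fluorescence near 667 nm with spot signal-to-noise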
[11] = system: Human papillomavirus type 1a protein E7 (residues 44-93); assay: small molecules binding HPV E7 44-93 – biochemical, small-molecule microarray, residues 44-93, 635 nm fluorescence, primary screen (AID 1108); conditions: fluorescence 635 nm, higher = more signal;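 also: E7 fragment applied at 1 µg/mL in TBST for 1 h at 4 C; score combines spot fluorescence with its signal to noise ratio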
[12] = hepatitis C replication reporter changes, two-sided – Huh7 cells, luciferase reporter, HCV replication inhibitor project, primary screen (AID 1109); conditions: Huh7 HCV replicon luciferase reporter, 48 h; higher = more signal;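 also: huh7 hepatoma cells harbouring a luciferase neomycin HCV replicon reporter; luciferase luminescence as measure of HCV replicon replication; test concentration not given here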
[13] = target: Left-right determination factor 2 (Homo sapiens) (UniProt O00292); assay: small molecules binding LEFTY2 protein – biochemical, small-molecule microarray, 635 nm fluorescence scan, primary screen (AID 1110); conditions: higher = more signal
[14] = target: Calmodulin-1 (Homo sapiens) (UniProt P0DP23); assay: small molecules binding calmodulin-1 with EGTA – biochemical, small-molecule microarray, Cy5-labelled CALM1, profiling panel (AID 1111); conditions: Cy5-CALM1 binding fluorescence, higher = more signal;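 also: labelled calmodulin applied in Tris saline Tween buffer holding calcium plus EGTA and DTT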
[15] = target: Calmodulin-1 (Homo sapiens) (UniProt P0DP23); assay: small molecules binding Ca-loaded calmodulin-1 – biochemical, small-molecule microarray, Cy5-labelled CALM1, plus calcium, artefact control for SMM control-protein annotation, profiling panel (AID 1112); conditions: Cy5-CALM1 binding fluorescence, higher = more signal;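 also: score merges spot fluorescence with signal to noise from triplicate slides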
[16] = probe aWnt5a binding to arrayed compounds – biochemical, biotinylated probe, 635/667 nm fluorescence, primary screen (AID 1113); conditions: small-molecule microarray, higher = more signal;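 also: score merges 667 nm fluorescence intensity with signal-to-noise per printed feature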
[17] = probe aShh binding to arrayed compounds – biochemical, biotinylated probe, 635/667 nm fluorescence, primary screen (AID 1114); conditions: small-molecule microarray, higher = more signal;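 also: probe is biotin-labelled aShh protein from a stem cell growth factor screen; measures binding of labelled protein to compounds printed on the slide; score merges feature fluorescence at 667 nm with signal-to-noise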
[18] = probe aNog binding to arrayed compounds – biochemical, biotinylated probe, 635/667 nm fluorescence, primary screen (AID 1115); conditions: small-molecule microarray, higher = more signal;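 also: probe is biotinylated aNog protein used at 0.15 µg/mL for 1 h at 4 C; z-score combines 667 nm fluorescence of each spot with its signal to noise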
[19] = target: Torsin-1A-interacting protein 1 (Homo sapiens) (UniProt Q5JTV8); assay: compound microarray binding of lysate hLAP1 – cell lysate, small-molecule microarray, COS7 lysate, 635/667 nm fluorescence, primary screen (AID 1116); conditions: 635 nm fluorescence, higher = more signal
[20] = target: Alpha-bungarotoxin (Bungarus multicinctus) (UniProt P60615); assay: compounds binding labelled alpha-BTX control protein – biochemical, small-molecule microarray, Alexa647 label, 635/667 nm fluorescence, artefact control for SMM control protein annotation, profiling panel (AID 1117); conditions: alpha-BTX-A647 binding fluorescence, higher = more signal
Chain of Alpha-bungarotoxin (Bungarus multicinctus) (P60615 whole entry, looked up): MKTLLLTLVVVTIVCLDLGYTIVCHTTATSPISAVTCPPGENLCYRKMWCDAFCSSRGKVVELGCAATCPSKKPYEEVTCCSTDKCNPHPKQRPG

Chain of Follistatin-related protein 3 (Homo sapiens) (O95633 whole entry, looked up): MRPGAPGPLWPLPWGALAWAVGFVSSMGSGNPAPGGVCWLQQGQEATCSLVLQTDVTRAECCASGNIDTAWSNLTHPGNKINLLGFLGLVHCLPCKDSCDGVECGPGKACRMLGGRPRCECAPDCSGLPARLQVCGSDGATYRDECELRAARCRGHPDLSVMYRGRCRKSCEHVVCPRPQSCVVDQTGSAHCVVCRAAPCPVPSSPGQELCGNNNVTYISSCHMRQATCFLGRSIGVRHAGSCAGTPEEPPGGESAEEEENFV
Chain of Left-right determination factor 2 (Homo sapiens) (O00292 whole entry, looked up): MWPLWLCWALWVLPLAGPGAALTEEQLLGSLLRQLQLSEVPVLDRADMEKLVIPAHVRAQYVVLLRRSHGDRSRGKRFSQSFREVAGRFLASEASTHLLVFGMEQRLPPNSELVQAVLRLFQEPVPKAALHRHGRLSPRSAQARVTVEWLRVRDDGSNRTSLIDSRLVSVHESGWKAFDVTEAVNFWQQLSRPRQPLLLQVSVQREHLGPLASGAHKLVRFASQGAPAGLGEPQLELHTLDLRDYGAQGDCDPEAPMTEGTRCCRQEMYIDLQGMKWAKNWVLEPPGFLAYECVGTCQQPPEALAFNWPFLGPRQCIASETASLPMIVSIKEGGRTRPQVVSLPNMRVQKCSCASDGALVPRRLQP
Chain of Dickkopf-related protein 1 (Homo sapiens) (O94907 whole entry, looked up): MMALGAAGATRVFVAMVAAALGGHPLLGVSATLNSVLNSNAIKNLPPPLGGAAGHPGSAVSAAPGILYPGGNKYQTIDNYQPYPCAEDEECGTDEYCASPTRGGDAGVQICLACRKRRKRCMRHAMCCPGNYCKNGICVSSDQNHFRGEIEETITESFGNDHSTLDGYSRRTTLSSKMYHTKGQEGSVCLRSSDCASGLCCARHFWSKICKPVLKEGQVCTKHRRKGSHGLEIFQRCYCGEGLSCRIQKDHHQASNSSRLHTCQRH
Chain of Epidermal growth factor receptor (Homo sapiens) (P00533 whole entry, looked up): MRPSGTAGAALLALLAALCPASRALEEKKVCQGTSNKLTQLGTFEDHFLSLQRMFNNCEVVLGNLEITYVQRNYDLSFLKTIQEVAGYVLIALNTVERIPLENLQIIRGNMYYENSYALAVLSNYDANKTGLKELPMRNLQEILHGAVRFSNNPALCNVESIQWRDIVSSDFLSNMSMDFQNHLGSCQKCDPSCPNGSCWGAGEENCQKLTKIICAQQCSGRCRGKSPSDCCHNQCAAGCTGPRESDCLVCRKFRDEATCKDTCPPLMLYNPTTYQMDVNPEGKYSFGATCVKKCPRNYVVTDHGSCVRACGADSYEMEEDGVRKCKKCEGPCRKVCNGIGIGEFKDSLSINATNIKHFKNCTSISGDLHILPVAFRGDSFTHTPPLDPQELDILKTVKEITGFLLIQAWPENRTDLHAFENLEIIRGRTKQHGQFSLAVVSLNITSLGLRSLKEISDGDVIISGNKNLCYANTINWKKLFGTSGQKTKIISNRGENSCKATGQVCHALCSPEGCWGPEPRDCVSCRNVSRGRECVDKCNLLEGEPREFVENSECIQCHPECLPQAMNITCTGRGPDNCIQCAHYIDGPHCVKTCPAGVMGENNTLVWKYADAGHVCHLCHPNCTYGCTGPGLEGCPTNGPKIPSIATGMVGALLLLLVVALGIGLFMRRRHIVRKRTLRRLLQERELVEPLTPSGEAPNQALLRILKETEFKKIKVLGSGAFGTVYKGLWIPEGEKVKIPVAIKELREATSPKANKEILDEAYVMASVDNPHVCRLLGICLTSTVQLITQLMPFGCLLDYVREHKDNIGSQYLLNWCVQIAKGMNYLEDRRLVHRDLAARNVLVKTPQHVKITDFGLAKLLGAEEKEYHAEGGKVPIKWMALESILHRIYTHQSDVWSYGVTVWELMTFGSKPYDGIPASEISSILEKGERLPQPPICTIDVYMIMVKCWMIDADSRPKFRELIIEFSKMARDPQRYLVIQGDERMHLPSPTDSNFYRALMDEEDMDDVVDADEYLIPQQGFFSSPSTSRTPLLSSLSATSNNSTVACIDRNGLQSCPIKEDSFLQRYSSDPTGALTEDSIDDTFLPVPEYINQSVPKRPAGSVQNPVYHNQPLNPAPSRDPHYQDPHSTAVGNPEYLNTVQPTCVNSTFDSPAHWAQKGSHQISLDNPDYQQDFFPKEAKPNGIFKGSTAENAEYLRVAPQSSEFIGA
Chain of Torsin-1A-interacting protein 1 (Homo sapiens) (Q5JTV8 whole entry, looked up): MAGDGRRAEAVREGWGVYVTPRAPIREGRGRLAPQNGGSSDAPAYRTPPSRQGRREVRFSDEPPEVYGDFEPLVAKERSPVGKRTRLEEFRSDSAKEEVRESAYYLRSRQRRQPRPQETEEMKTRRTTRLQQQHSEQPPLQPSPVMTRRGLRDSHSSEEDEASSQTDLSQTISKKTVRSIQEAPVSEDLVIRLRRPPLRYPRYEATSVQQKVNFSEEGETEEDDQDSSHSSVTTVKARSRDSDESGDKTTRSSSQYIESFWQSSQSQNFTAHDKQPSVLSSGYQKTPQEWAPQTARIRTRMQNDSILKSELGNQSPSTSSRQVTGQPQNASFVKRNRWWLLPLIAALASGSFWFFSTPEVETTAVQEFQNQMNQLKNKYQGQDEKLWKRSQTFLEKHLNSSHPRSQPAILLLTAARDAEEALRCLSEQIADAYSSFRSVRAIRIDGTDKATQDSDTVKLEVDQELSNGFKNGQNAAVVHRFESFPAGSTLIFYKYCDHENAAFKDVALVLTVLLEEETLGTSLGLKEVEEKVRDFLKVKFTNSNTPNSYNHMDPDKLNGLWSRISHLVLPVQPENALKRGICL
Chain of Fibroblast growth factor 10 (Homo sapiens) (O15520 whole entry, looked up): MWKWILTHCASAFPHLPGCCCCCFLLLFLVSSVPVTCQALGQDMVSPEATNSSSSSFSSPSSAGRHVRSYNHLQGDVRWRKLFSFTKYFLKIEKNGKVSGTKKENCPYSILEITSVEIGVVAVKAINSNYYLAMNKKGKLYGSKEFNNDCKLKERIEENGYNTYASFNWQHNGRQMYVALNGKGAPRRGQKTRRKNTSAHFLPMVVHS

Row | SMILES | composite z-score [1] | composite z-score [2] | composite z-score [3] | z-score [4] | composite z-score [5] | composite z-score [6] | composite z-score [7] | composite z-score [8] | composite z-score [9] | composite z-score [10] | composite z-score [11] | z-score [12] | composite z-score [13] | composite z-score [14] | composite z-score [15] | composite z-score [16] | composite z-score [17] | composite z-score [18] | composite z-score [19] | composite z-score [20]
1 | COC(=O)[C@@]1(Cc2ccc(F)cc2)[C@H]2c3cc(C(=O)N(C)C)n(Cc4ccc(S(C)(=O)=O)cc4)c3C[C@H]2CN1C(=O)c1ccccc1 | 0.46 | 0.883 | 0.899 | 0.895 (inactive) | 1.35 | 0.0364 | 0.603 | 0.0567 | -0.0071 | 0.95 | -0.164 | -0.328 | 0.213 | 2.54 | 0.497 | -0.0125 | 0.123 | 1.84 | 2.08 | 0.15
2 | COc1ccc(C(=O)Nc2cccc(CN3C(=O)[C@]4(O[C@H](CCO)[C@@H]([Si](C)(C)c5ccc(OC)cc5)[C@@H]4C)c4ccccc43)c2)cc1 | 1.44 | 0.541 | 0.223 | 1.3 (inactive) | 0.691 | 0.901 | 0.0077 | 0.742 | 0.331 | 1.26 | 1.28 | -5.16 | 0.442 | 0.123 | 0.0559 | 0.0194 | -0.133 | 0.6 | 0.603 | 0.805
3 | COC(=O)[C@@]1(Cc2ccc(OC)cc2)[C@H]2c3cc(C(=O)N(C)C)n(Cc4cccc5ccccc45)c3C[C@H]2CN1C(=O)c1ccccc1 | 0.971 | 1.8 | 0.771 | -3.61 (inactive) | 1.04 | 0.329 | 0.671 | 0.553 | 0.208 | 0.537 | 1.48 | -2.35 | 0.243 | 1.48 | 0.94 | 0.346 | 1.33 | 2.12 | 1.41 | 0.563
4 | CCOC1=C2C(CN(S(=O)(=O)c3ccc(C)cc3)C2c2ccc(C)cc2)C2C(=O)N(c3ccccc3)C(=O)C2C1 (stereo not given) | 0.9 | 0.0373 | 0.267 | -0.113 (inactive) | 1.25 | 0.36 | 0.171 | 0.782 | 0.207 | 0.809 | 1.11 | -0.348 | 0.349 | 0.861 | 0.528 | -0.106 | 0.0893 | 0.194 | 0.326 | 0.389
5 | COc1ccc([Si](C)(C)[C@H]2[C@H](CC(=O)N3CCC[C@H]3CO)O[C@@]3(C(=O)N(Cc4cccc(N5C(=O)c6cccc7cccc5c67)c4)c4ccccc43)[C@@H]2C)cc1 | 1.45 | -0.109 | -0.098 | 0.685 (inactive) | 1.29 | 0.483 | 0.761 | 1.25 | 0.892 | 0.459 | 1.34 | -3.12 | 0.758 | 0.681 | -0.0975 | 0.0775 | -0.196 | 1.02 | 0.582 | 1.56
